# Experimental data: PubChem BioAssay (NCI)
# Compounds without any hit were thinned out: in the full panel of roughly 83,000, 20% have a hit.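 Compound tested at a single concentration for 48 hours in 96-well plates; a percent growth value below 10 was scored as active.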 A number with no mark means an inactive call. The source made the active and inactive calls.
# Tested on: CAKI-1 renal
# Test: NCI-60 one-dose screen, 48 h (100 = growth as untreated, 0 = no growth, -100 = all killed)
# Settings: 10 µM unless noted
row,SMILES,growth
1,COc1ccc(C2CC(c3ccc(Nc4ccnc5cc(Cl)ccc45)cc3)=NN2c2ccccc2)cc1 (centres undefined),85.1%
2,O=C(/C=C/c1cn(-c2ccccc2)nc1-c1cccc(Nc2ccnc3cc(Cl)ccc23)c1)c1ccc2c(c1)OCO2,100%
3,NC(=O)c1noc(C(=O)c2ccccc2)c1N,98.6%
4,Fc1ccc(-c2ccnc3nc(-c4ccncc4)nn23)cc1,92.1%
5,O=C1CC2(O)CSc3nc(=O)cc(n32)N1 (centres undefined),92.5%
6,CCOC(=O)C1=C(C)NC(SCc2nnc(-c3ccc(Cl)cc3)o2)=NC1c1ccc(Br)cc1 (centres undefined),67.2%
7,CN(C)CCOc1nc2c3cccnc3cc(-c3cccc(Cl)c3)c2c2ncccc12,28.1%
8,Nc1ncnc2c1N=C(c1ccc(F)cc1)CC(c1sc(Cl)nc1Cl)N2 (centres undefined),98%
9,O=C1/C(=C\c2cccn2Cc2ccc(Cl)cc2)c2ccccc2N1c1c(Cl)cccc1Cl,75%
10,CCOC(CN1CCN(CC(C)C(=O)c2ccccc2)CC1)c1ccccc1 (centres undefined),93.7%
11,COc1ccc2[nH]c(C(=O)OCc3ccc4cccc(O)c4n3)cc2c1,-97.6% (active)
12,O=C(CCc1nc2sc3c(c2c(=O)[nH]1)CCC3)NCc1cn(-c2ccccc2)nc1-c1ccccc1,92.5%
13,COc1ccc(-c2nc(-c3ccccc3OCc3ccccc3OC)nc(C)c2C(C)=O)cc1,73.3%
14,[Ag].[Ag].[NH-]S(=O)(=O)c1ccc(N=Nc2cc(N=Nc3ccc(S([NH-])(=O)=O)cc3)c3c(NC(=O)C(Cl)Cl)cccc3c2OC(=O)C(Cl)Cl)cc1.[c-]1nccs1.[c-]1nccs1,59.1%
